Source: PubChem BioAssay (several laboratories)
tim23-1 inh: growth inhibitors of tim23-1 mutant yeast, primary screen, luminescence, uHTS; AID 463212, 2010; hit rate 1.3% among 330,000; S. cerevisiae tim23-1 growth, BacTiter-Glo luminescence, 24 h; inhibition, % at 20 µM;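 active means growth inhibition of the mutant yeast at or above 50%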;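 further: temperature-sensitive mutant grown at 25 °C; plate controls were DMSO-treated mutant yeast for no effect and medium wells lacking yeast for full effect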
PfHsp90 yeast 2: growth inhibition of PfHsp90-expressing yeast, primary screen, antimalarial PfHsp90 inhibitor project, S. cerevisiae, BacTiter-Glo luminescence, single point, set 2; inhibition, % at 9.4 µM; hit rate 0.32% among 310,000; AID 504621, 2011; BacTiter-Glo ATP, 48 h; yeast lacking PDR1 and PDR3 efflux regulators;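 active means every replicate shows inhibition above about 80%, whatever the replicate mean, limit read from the data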;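 further: 0% = DMSO neutral controls and 100% = 20 µM radicicol positive controls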
NLRP3 yeast inh: NALP3 inflammasome inhibitors in reconstituted yeast, primary screen, luminescence, uHTS | Yeast reconstituted NLRP3/ASC/caspase-1, beta-gal luminescence, 24 h | inhibition, % at 10 µM | hit rate 0.39% among 330,000;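 active means inhibition of 50% or more; inactive means inhibition below 50%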;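 further: plate controls were induced DMSO wells for no effect and uninduced yeast grown without galactose for full effect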
TIM10 inh: growth inhibitors of isogenic TIM10 control yeast, primary screen, counter-screen for tim10-1 yeast inhibitor project, luminescence, uHTS; S. cerevisiae TIM10 strain growth, BacTiter-Glo luminescence, 24 h; inhibition, % at 10 µM; hit rate 1.4% among 330,000; AID 463195, 2010;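 active means inhibition of 40% or more at the single tested concentration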;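 further: wild-type TIM10 isogenic control strain grown at permissive 25 °C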
tim10-1 inh: growth inhibitors of tim10-1 mutant yeast, primary screen, luminescence, uHTS; AID 463190, 2010; inhibition, % at 20 µM; hit rate 2.2% among 330,000; S. cerevisiae tim10-1 ts strain growth, BacTiter-Glo, 24 h;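 active means inhibition of at least 40%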;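 further: mutant grown at 25 °C; 0% = DMSO wells with yeast and 100% = wells holding no yeast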
NALP1 yeast inh: NALP1 inflammasome inhibitors in reconstituted yeast, colorimetric, S. cerevisiae, triplicate retest; hit rate 0.61% among 280,000; S. cerevisiae NALP1/ASC/caspase-1 growth, X-gal OD620, 72 h; inhibition, % at 10 µM; AID 2071, 2009; in the data active means inhibition mostly above about 24%, no sharp cut-off; inactive means mostly below about 32%
tim10-1 conf: growth inhibitors of tim10-1 mutant yeast, confirmation, single concentration, luminescence, S. cerevisiae; shares compounds with tim10-1 inh; S. cerevisiae tim10-1 ts strain growth, BacTiter-Glo, 24 h; inhibition, % at 20 µM; hit rate 56% among 7,400; AID 463213, 2010;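 active means inhibition of yeast growth at or above a set limit in either of two repeat tests at 20 µM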;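 further: tim10-1 mutant grown at permissive 25 °C to find synthetic lethal compounds; 0% = DMSO yeast wells and 100% = medium wells without yeast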
tim10 confirm: growth inhibitors of wild-type TIM10 yeast, confirmation, counter-screen for tim10-1 synthetic lethality project, single concentration, luminescence, S. cerevisiae; inhibition, % at 10 µM; S. cerevisiae tim10 strain growth, BacTiter-Glo luminescence, 24 h; hit rate 63% among 4,600; shares compounds with TIM10 inh;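 active means inhibition of yeast growth at or above a set limit in either of two replicates at 10 µM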;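 further: this counterscreen used the strain with wild-type TIM10; 0% = yeast with DMSO and 100% = medium wells lacking yeast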
tim23-1 conf: tim23-1 mutant yeast growth inhibitors, confirmation, luminescence, single concentration; inhibition, % at 20 µM; hit rate 83% among 4,400; S. cerevisiae tim23-1 growth, BacTiter-Glo luminescence, 24 h; shares compounds with tim23-1 inh;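 active means inhibition above about 39% in either of two replicate wells at 20 µM, limit read from the data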;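 further: temperature-sensitive tim23-1 mutant grown at 25 °C; 0% = DMSO wells with yeast and 100% = medium wells without yeast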
The depositor's hits bear a star; . = no result shown. In the library only some 4.1% were active in any assay of this set; here they are far more common.

SMILES | tim23-1 inh | PfHsp90 yeast 2 | NLRP3 yeast inh | TIM10 inh | tim10-1 inh | NALP1 yeast inh | tim10-1 conf | tim23-1 conf | others
O=C(NNc1nc2ccc(Cl)cc2s1)c1cc(-c2cccs2)nc2ccccc12 | 51.6* | 102.8* | 14.0 | 18.8 | 50.5* | 36.7 | 34.6* | 54.3*
COc1ccccc1C(O)P(=O)(OCC(C)C)c1ccc(N(C)C)cc1 (stereo not given) | 14.5 | -2.5 | -4.3 | 25.9 | 9.6 | -22.4 | . | .
C/C(N)=C(/C#N)C(=O)CSc1nc2cc(Cl)ccc2s1 | 54.5* | . | 27.3 | 43.8* | 50.1* | 29.9 | 46.1* | 55.8* | tim10 confirm=37.4*
Cc1c(NS(=O)(=O)c2ccc(N)cc2)c(=O)n(-c2ccccc2)n1C | 20.4 | 3.8 | 3.9 | 8.7 | 23.0 | 12.3 | . | .
CCC/C(=N\NC(=O)Cc1csc(N2CCOCC2)n1)c1ccccc1 | 19.3 | 15.3 | -4.7 | -10.9 | 17.0 | -21.2 | . | .
N#C/C(=C\c1ccc[nH]1)Sc1nc2ccccc2s1 | 54.0* | -32.5 | 20.3 | 14.3 | 42.3* | 36.6 | 29.7* | 47.5*
O=c1oc(-c2ccc(Br)o2)nc2ccccc12 | 53.9* | . | 11.7 | 32.1 | 45.9* | 7.1 | 16.1 | 60.5*
Cc1ccc(C(=O)COC(=O)COc2ccccc2[N+](=O)[O-])s1 | 18.6 | -15.7 | 4.9 | 1.1 | 8.6 | . | . | .
Cc1cc(C)c(S(=O)(=O)NCCc2ccncc2)c(C)c1 | -5.9 | 3.3 | 7.3 | -10.8 | 14.5 | 7.5 | . | .
Cc1cccn2c(=O)c(C(=O)NC3CCCCC3C)c(O)nc12 (stereo not given) | 34.1 | 1.7 | 23.9 | -35.8 | -23.2 | . | . | .
CC(C)(C)C(=O)Nc1ccccc1C(=O)Nc1cccnc1 | 2.3 | 2.9 | 14.9 | -15.6 | 10.2 | -0.9 | . | .
C/C(=N\OC(=O)Nc1ccc(Cl)cc1)c1ccc(F)c(F)c1 | 56.6* | -15.3 | 26.5 | 13.9 | 51.5* | 11.9 | 54.0* | 58.6*
CSc1ncccc1C(=O)NCC(c1cccs1)N1CCOCC1 (stereo not given) | 10.0 | 18.6 | 16.0 | -5.0 | 0.3 | . | . | .
NC(=O)c1cc(Cc2ccccc2)sc1NC(=O)c1ccco1 | 59.7* | -31.3 | 6.5 | 40.4* | 49.9* | -4.5 | 48.3* | 73.1* | tim10 confirm=28.5
O=C1Nc2ccc(Br)cc2/C1=C/C1CC=CCC1 (stereo not given) | 59.4* | 102.6* | -22.6 | 58.7* | 59.4* | -7.7 | 50.2* | -22.2 | tim10 confirm=70.5*
O=[N+]([O-])c1cc(/C=N/Nc2nc(N3CCCCC3)nc(N3CCCCC3)n2)ccc1O | 50.5* | 0.6 | -10.4 | 52.1* | 48.7* | -7.4 | 39.1* | 51.6* | tim10 confirm=-4.5
CCNc1nc(CN2CCCCC2)nc2scc(-c3ccccc3)c12 | -12.1 | 5.5 | 0.3 | 13.7 | 7.7 | 10.9 | . | .
COc1ccc(CS(=O)(=O)/C(Cl)=C(/Cl)C(=O)Nc2ccc(OC)nc2)cc1 | 72.0* | -51.3 | 9.6 | 52.3* | 72.7* | -7.9 | 65.9* | 76.1* | tim10 confirm=58.4*
CC1=NNC(=O)/C1=C\c1cn(-c2ccccc2)nc1-c1ccc(Cl)cc1 | 89.0* | -0.5 | 33.8 | 89.4* | 82.5* | 37.5 | 71.0* | 67.5* | tim10 confirm=88.5*
CC1CCN(c2cc(N)c(Cl)cc2[N+](=O)[O-])CC1 | 71.6* | 2.8 | 30.8 | 41.4* | 52.0* | -1.0 | 37.1* | 65.2* | tim10 confirm=-12.3
CC(=O)c1ccc(OCCCC(=O)Nc2cc(S(=O)(=O)N3CCCCC3)ccc2C)cc1 | -4.0 | . | 22.3 | -6.8 | 11.5 | . | . | .
